{"source": "PubChem BioAssay AID651687", "about": "(Broad Institute, 2012)", "note": "Screen size: about 350,000 compounds; about 600 (0.17%) were called active. The sample as a whole holds a higher share of actives than the screen did. Unmarked numbers belong to inactive results.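 Rule for the calls: active = every replicate shows inhibition of at least 40%; inconclusive = mean inhibition at least 40% but some replicate below; inactive = the rest.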", "data": [{"test": "inhibitors of PGC1a acetylation signal, primary screen, cell-based, U2OS, AlphaScreen, inhibitor mode (AID 651687);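 note: 0% = neutral control wells and 100% = positive control wells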", "details": "AlphaScreen anti-acetyl-lysine, at 15.6 µM, hits give high values", "values": [{"smiles": "COC1C(O)C(C)OC(OC2CCC3(C=O)C(CCC4C3CCC3(C)C(C5=CC(=O)OC5)CCC43O)C2)C1O", "note": "(stereo not given)", "inhibition": "82.1% (active)"}, {"smiles": "O=C(Cc1cccnc1)N1CCCCN2[C@@H](CO)[C@H](c3ccc(C#CC4CCCC4)cc3)[C@@H]2C1", "inhibition": "-10.8%"}, {"smiles": "CCC(C)(O)C(=O)OC1C(=O)OC2CC3C(C)=CC(=O)C(O)C3(C)C3C4(O)OCC23C1C(C)C4O", "note": "(stereo not given)", "inhibition": "80% (active)"}, {"smiles": "CCOC(=O)c1cccc(C2=C(CNC(=O)c3ccncc3)[C@H]3CC[C@@H](C2)N3Cc2ccccc2)c1", "inhibition": "-1.43%"}, {"smiles": "O=C(Cc1ccncc1)N1CCCCN2[C@H](CO)[C@@H](c3ccc(C#CC4(O)CCCC4)cc3)[C@H]2C1", "inhibition": "-7.38%"}, {"smiles": "O=C(c1ccccc1)C(O)(CN1CCCCC1)c1ccccc1", "note": "(stereo not given)", "inhibition": "-2.16%"}, {"smiles": "c1ccc(C(CN2CCCCC2)c2ccccc2)cc1", "inhibition": "40.7% (active)"}, {"smiles": "O=c1[nH]c2ccccc2n1C1CCN(C(c2ccccc2)c2nnnn2Cc2ccccc2)CC1", "note": "(stereo not given)", "inhibition": "10.6%"}, {"smiles": "O=C(NCC1=C(c2ccc3ccccc3c2)C[C@@H]2CC[C@H]1N2Cc1ccco1)c1cccs1", "inhibition": "-0.267%"}, {"smiles": "N#Cc1cccc(-c2ccc([C@H]3[C@@H](CO)N4CCCCN(C(=O)Cc5cccnc5)C[C@@H]34)cc2)c1", "inhibition": "-1.39%"}, {"smiles": "COC(=O)C1=C(c2ccc(OCc3ccccc3)cc2)C[C@@H]2CC[C@H]1N2C(=O)NCc1cccc(F)c1", "inhibition": "-39.8%"}, {"smiles": "O=C(Cc1ccncc1)N1CCCCN2[C@@H](CO)[C@H](c3ccc(-c4ccncc4)cc3)[C@@H]2C1", "inhibition": "1.83%"}, {"smiles": "COC(=O)C(c1ccccc1)N1CCCCCC1", "note": "(stereo not given)", "inhibition": "5.94%"}, {"smiles": "OC[C@@H]1[C@H]2c3ccccc3NC[C@H]2N1Cc1cccnc1", "inhibition": "3.98%"}, {"smiles": "COC(=O)C[C@@H]1CC[C@@H]2NC[C@@H](O)COC[C@H]2O1", "inhibition": "-2.11%"}]}]}
